# Measurements published in PubChem BioAssay (Tox21).
# Results filed as inconclusive are left out. A call without a number means that no potency is given here. Active and inactive are the calls of the source. Unless noted, calls come from the whole dose curve.
# Test system: not listed separately
# Assay: Nuclear factor erythroid 2-related factor 2/antioxidant responsive element (Nrf2/ARE) small molecule agonists: qHTS cell viability counter screen in human keratinocytes (AID 1919968; active = well fitted cell-killing curve with a large enough effect in the repeat runs; note: nearly all actives have a fitted effect of over 55% in size; note: potency is the fitted concentration of half-maximal effect)
# Conditions: KeratinoSens HaCaT ARE cells viability, CellTiter-Fluor, 24 h; series mostly up to 92.4 µM
# How it was run: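 Cytotoxicity was multiplexed with the Nrf2/ARE luciferase assay in the same wells. Stably transfected HaCaT keratinocytes were treated with test compounds for 23 h at 37 C. Cell viability was then measured by CellTiter-Fluor fluorescence.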
SMILES,Potency,"activity change, negative = cytotoxicity"
CC(C)=CC(C)(C)C,inactive,
CCCC/C=C/CCCCO,inactive,
C[C@H](CS)C(=O)N1CCC[C@H]1C(=O)O,inactive,
C/C=C1\[C@H]2C=C(C)C[C@]1(N)c1ccc(=O)[nH]c1C2,inactive,
C[C@@H]1C[C@H]2O[C@@]3(O[C@@H]2C(C)(C)O)[C@H](O)[C@@]2(C)[C@@H]4CC[C@H]5C(C)(C)[C@@H](O[C@@H]6OC[C@@H](O)[C@H](O)[C@H]6O)CC[C@@]56C[C@@]46CC[C@]2(C)[C@@H]13,inactive,
CCCCCC(C)OC(=O)COc1ccc(Cl)c2cccnc12 (stereo not given),inactive,
Cc1ccccc1N=Nc1ccc(N=Nc2c(O)ccc3ccccc23)c(C)c1,inactive,
Brc1c(NC2=NCCN2)ccc2nccnc12,inactive,
CC1CN(c2ccccc2)NC1=O (stereo not given),inactive,
O=C(NCC(O)CO)c1c(I)c(C(=O)NCC(O)CO)c(I)c(N(CCO)C(=O)CO)c1I (stereo not given),inactive,
O=[N+]([O-])c1ccc2ncccc2c1,inactive,
Oc1ccc(C2(c3ccc(O)c(C4CCCCC4)c3)CCCCC2)cc1C1CCCCC1,12.2 µM (active),
Cc1cc(-c2ccc(N=Nc3cc(S(=O)(=O)O)c4ccccc4c3N)c(C)c2)ccc1N=Nc1cc(S(=O)(=O)O)c2ccccc2c1N,inactive,
CCN(CC)CC,inactive,
CO,inactive,
O=C(c1ccccc1)c1ccc(O)cc1O,inactive,
COC(=O)/C=C/C(C)=C\C=C\C(C)=C\C=C\C=C(C)\C=C\C=C(C)\C=C\C(=O)O,inactive,
C[C@H]1[C@H](NC(=O)/C(=N/OC(C)(C)C(=O)O)c2csc(N)n2)C(=O)N1S(=O)(=O)O (stereo in doubt),inactive,
Oc1ccc2ccccc2c1,inactive,
CCOC(=O)c1ccc(C2CCC(NC[C@H](O)COc3ccc(O)c(NS(C)(=O)=O)c3)CC2)cc1 (stereo not given in full),56.4 µM (active),

SMILES,Potency,"activity change, negative = cytotoxicity"
CCOC(=O)[C@@H](C)Oc1ccc(Oc2nc3ccc(Cl)cc3o2)cc1,inactive,
COC(C(=O)O)c1ccccc1 (stereo not given),inactive,
CS(=O)(=O)Nc1ccc([N+](=O)[O-])cc1Oc1ccccc1,inactive,
CN(C)CC/C=C1\c2ccccc2COc2ccccc21,inactive,
O=C(O)Cc1cc(I)c(Oc2ccc(O)c(I)c2)c(I)c1,inactive,
Cn1c(N)nc2nc[nH]c2c1=O,inactive,
Cc1c(Nc2ncccc2C(=O)O)cccc1C(F)(F)F,inactive,
O=C(CS(=O)Cc1ccco1)NC/C=C\COc1cc(CN2CCCCC2)ccn1 (stereo not given),inactive,
O=P(c1ccccc1)(c1ccccc1)c1ccccc1,inactive,
Oc1ccc(N=Nc2ccccc2)cc1,55.2 µM (active),
O=S(c1cc(Cl)cc(Cl)c1O)c1cc(Cl)cc(Cl)c1O,23.7 µM (active),
CN(CCCN1c2ccccc2CCc2ccccc21)CC(=O)c1ccc(Cl)cc1,inactive,
CC(C(=O)O)c1ccc2c(c1)[nH]c1ccc(Cl)cc12 (stereo not given),inactive,
c1ccc2sc(SSc3nc4ccccc4s3)nc2c1,,22.3% [at 19 µM] (inactive)
C=C/C=C/C=C/CCCCC,,4.28% [at 19 µM] (inactive)
CCCCCCOC(=O)c1ccccc1,inactive,
O=C1CCc2ccc(OCCCCN3CCN(c4cccc(Cl)c4Cl)CC3)cc2N1,21.1 µM (active),
O=C(O)CCCCCCCCCCCBr,inactive,
CC(=O)OCC=C(C)C,inactive,
NC1=NCC2c3ccccc3Cc3ccccc3N12 (stereo not given),inactive,

# Molecular target: Gonadotropin-releasing hormone receptor (Homo sapiens) (UniProt P30968)
# Assay: Human gonadotropin-releasing hormone receptor (GnRHR) small molecule agonists, calcium flux assay in GnRHR-HEK293 cells (AID 1920063); note: nearly all actives have a fitted effect of over 35% in size
# Conditions: calcium flux fluorescence, agonist mode; series mostly up to 57.6 µM
# How it was run: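 Agonist activity was measured as intracellular calcium flux in HEK293 cells engineered to stably express human GnRHR. After dye loading for 1 hour at 37 C, compounds in DMSO were added and fluorescence was followed for 3 minutes.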
# Sequence of Gonadotropin-releasing hormone receptor (Homo sapiens) (P30968 whole entry, looked up): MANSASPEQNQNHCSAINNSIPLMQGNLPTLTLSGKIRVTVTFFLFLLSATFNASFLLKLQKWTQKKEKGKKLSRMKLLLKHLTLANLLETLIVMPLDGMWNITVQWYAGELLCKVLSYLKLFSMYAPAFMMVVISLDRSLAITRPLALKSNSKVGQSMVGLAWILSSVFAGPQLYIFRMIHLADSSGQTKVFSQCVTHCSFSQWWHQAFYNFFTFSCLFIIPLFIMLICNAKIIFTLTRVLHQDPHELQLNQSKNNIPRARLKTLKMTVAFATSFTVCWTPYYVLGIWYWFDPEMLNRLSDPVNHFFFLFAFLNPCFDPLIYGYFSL
SMILES,Potency,activity change
CC(C)=CC(C)(C)C,inactive,
CCCC/C=C/CCCCO,inactive,
C[C@H](CS)C(=O)N1CCC[C@H]1C(=O)O,inactive,
C/C=C1\[C@H]2C=C(C)C[C@]1(N)c1ccc(=O)[nH]c1C2,inactive,
C[C@@H]1C[C@H]2O[C@@]3(O[C@@H]2C(C)(C)O)[C@H](O)[C@@]2(C)[C@@H]4CC[C@H]5C(C)(C)[C@@H](O[C@@H]6OC[C@@H](O)[C@H](O)[C@H]6O)CC[C@@]56C[C@@]46CC[C@]2(C)[C@@H]13,inactive,
CCCCCC(C)OC(=O)COc1ccc(Cl)c2cccnc12 (stereo not given),inactive,
Cc1ccccc1N=Nc1ccc(N=Nc2c(O)ccc3ccccc23)c(C)c1,inactive,
Brc1c(NC2=NCCN2)ccc2nccnc12,inactive,
CC1CN(c2ccccc2)NC1=O (stereo not given),inactive,
O=C(NCC(O)CO)c1c(I)c(C(=O)NCC(O)CO)c(I)c(N(CCO)C(=O)CO)c1I (stereo not given),inactive,
O=[N+]([O-])c1ccc2ncccc2c1,inactive,
Oc1ccc(C2(c3ccc(O)c(C4CCCCC4)c3)CCCCC2)cc1C1CCCCC1,inactive,
Cc1cc(-c2ccc(N=Nc3cc(S(=O)(=O)O)c4ccccc4c3N)c(C)c2)ccc1N=Nc1cc(S(=O)(=O)O)c2ccccc2c1N,inactive,
CCN(CC)CC,inactive,
CO,inactive,
O=C(c1ccccc1)c1ccc(O)cc1O,inactive,
COC(=O)/C=C/C(C)=C\C=C\C(C)=C\C=C\C=C(C)\C=C\C=C(C)\C=C\C(=O)O,inactive,
C[C@H]1[C@H](NC(=O)/C(=N/OC(C)(C)C(=O)O)c2csc(N)n2)C(=O)N1S(=O)(=O)O (stereo in doubt),inactive,
Oc1ccc2ccccc2c1,inactive,
CCOC(=O)c1ccc(C2CCC(NC[C@H](O)COc3ccc(O)c(NS(C)(=O)=O)c3)CC2)cc1 (stereo not given in full),inactive,

SMILES,Potency,activity change
CCOC(=O)[C@@H](C)Oc1ccc(Oc2nc3ccc(Cl)cc3o2)cc1,inactive,
COC(C(=O)O)c1ccccc1 (stereo not given),inactive,
CS(=O)(=O)Nc1ccc([N+](=O)[O-])cc1Oc1ccccc1,inactive,
CN(C)CC/C=C1\c2ccccc2COc2ccccc21,inactive,
O=C(O)Cc1cc(I)c(Oc2ccc(O)c(I)c2)c(I)c1,inactive,
Cn1c(N)nc2nc[nH]c2c1=O,inactive,
Cc1c(Nc2ncccc2C(=O)O)cccc1C(F)(F)F,inactive,
O=C(CS(=O)Cc1ccco1)NC/C=C\COc1cc(CN2CCCCC2)ccn1 (stereo not given),inactive,
O=P(c1ccccc1)(c1ccccc1)c1ccccc1,inactive,
Oc1ccc(N=Nc2ccccc2)cc1,inactive,
O=S(c1cc(Cl)cc(Cl)c1O)c1cc(Cl)cc(Cl)c1O,inactive,
CN(CCCN1c2ccccc2CCc2ccccc21)CC(=O)c1ccc(Cl)cc1,inactive,
CC(C(=O)O)c1ccc2c(c1)[nH]c1ccc(Cl)cc12 (stereo not given),inactive,
c1ccc2sc(SSc3nc4ccccc4s3)nc2c1,,"-1.6% [at 11.8 µM, active compounds read high] (inactive)"
C=C/C=C/C=C/CCCCC,,"0.656% [at 11.8 µM, active compounds read high] (inactive)"
CCCCCCOC(=O)c1ccccc1,inactive,
O=C1CCc2ccc(OCCCCN3CCN(c4cccc(Cl)c4Cl)CC3)cc2N1,inactive,
O=C(O)CCCCCCCCCCCBr,inactive,
CC(=O)OCC=C(C)C,inactive,
NC1=NCC2c3ccccc3Cc3ccccc3N12 (stereo not given),inactive,
